Screening results: PubChem BioAssay, NMMLSC
Most compounds without a hit are left out; they make up all but 3.5% or so of the library.
BoNT A protease: BoNT A light chain protease inhibition; AID 588499; 360,000 tested, 0.17% active; multiplex microsphere protease substrate cleavage, flow cytometry; inhibition, % at 10 µM; also: plate controls were buffer without enzyme for full effect and enzyme alone for no effect
Autofluor counter: flagged as autofluorescent in microsphere protease counterscreen | compound autofluorescence counterscreen, microsphere flow cytometry; active compounds read high | fluorescence intensity (no concentration beside the values) | 360,000 tested, 3.1% active | AID 624483; in the data active = fluorescence intensity above about 16000; inconclusive = no clear call, values can overlap the other calls
BoNT-F LC inh: BoNT F light chain protease inhibition; Multiplex microsphere protease cleavage assay, flow cytometry; inhibition, % at 10 µM; 360,000 tested, 0.22% active; in the data active = inhibition above about 35%, passing the limit was not always enough; inconclusive = no clear call, values can overlap the other calls; also: plate controls were buffer without enzyme for full effect and enzyme alone for no effect
Anthrax LF prot: blocks Bacillus anthracis lethal factor protease; P15917; multiplex microsphere protease cleavage assay, LF; inhibition, % at 10 µM; 360,000 tested, 0.12% active; also: plate controls were buffer without enzyme for full effect and enzyme alone for no effect
Starred values were filed as active, the others as inactive. Rule as the data show it, unless noted: active = inhibition above about 30%; inconclusive = no clear call, values can overlap the other calls; inactive = below that.

`Cc1cc(S(=O)(=O)NCc2ccco2)c(C)s1` gave BoNT A protease 0, Autofluor counter 2959, BoNT-F LC inh 4 and Anthrax LF prot 0.
CCCCCn1c(=NC(C)=O)c(C#N)cc2c(=O)n3ccccc3nc21 was read as BoNT A protease 2, Autofluor counter 23665*, BoNT-F LC inh 0 and Anthrax LF prot 0.
`COc1ccc(N2CCN(C(=O)CCCOc3cc(=O)n(C)c4ccccc34)CC2)cc1` gave BoNT A protease -1, Autofluor counter 23028*, BoNT-F LC inh -4 and Anthrax LF prot -4.
`Oc1ccccc1NCC(O)Cn1ccc2ccccc21` (centres undefined) gave BoNT A protease inconclusive, Autofluor counter 22217*, BoNT-F LC inh -3 and Anthrax LF prot 0.
Cc1ccc(C(=O)CSc2n[nH]c(-c3ccco3)n2)cc1C was read as BoNT A protease -2, Autofluor counter 17185*, BoNT-F LC inh -3 and Anthrax LF prot -2.
For O=C1N/C(=C/c2cccn2-c2ccc(F)cc2)C(=O)N1Cc1ccccc1 the results were BoNT A protease inconclusive, Autofluor counter 23854*, BoNT-F LC inh -3 and Anthrax LF prot -4.
For Cc1nc(NC(=O)c2ccccc2)sc1-c1csc(NCCc2ccccc2)n1 the results were BoNT A protease 4, Autofluor counter 25254*, BoNT-F LC inh 2 and Anthrax LF prot 2.
Screening NC(=O)CSc1nnc(-c2ccc(S(=O)(=O)N3CCOCC3)cc2)n1CC1CCCO1 (centres undefined) returned BoNT A protease 1, Autofluor counter 22288*, BoNT-F LC inh 3 and Anthrax LF prot -6.
`COCc1cccc(-c2csc(C(C)(O)c3cccc(OC)c3)n2)c1` (centres undefined) gave BoNT A protease 0, Autofluor counter 3876, BoNT-F LC inh 2 and Anthrax LF prot -2.
Screening CCn1ncc(/C=C/C(=O)Nc2c(C)nn(CC)c2C)c1C returned BoNT A protease 1, Autofluor counter 20272*, BoNT-F LC inh 2 and Anthrax LF prot 0.
For O=C(CCc1ccc(S(=O)(=O)NCCc2ccccc2)cc1)NCc1ccc2c(c1)OCO2 the results were BoNT A protease -3, Autofluor counter 24716*, BoNT-F LC inh -2 and Anthrax LF prot -1.
Screening COc1ccc(/C(C)=C2/SC(=S)N(CCC(=O)O)C2=O)cc1 returned BoNT A protease inconclusive, Autofluor counter 19144*, BoNT-F LC inh 2 and Anthrax LF prot 1.
COc1ccccc1N1CCN(C(=O)Nc2ccc(F)c(Cl)c2)CC1 was read as BoNT A protease 0, Autofluor counter 2530, BoNT-F LC inh 0 and Anthrax LF prot -2.
For O=S(=O)(c1ccc(F)cc1)c1nc(-c2ccccc2F)oc1N1CCCCC1 the results were BoNT A protease inconclusive, Autofluor counter 20089*, BoNT-F LC inh 3 and Anthrax LF prot -6.
Cc1c(C(=O)O)oc2ccc(S(=O)(=O)NCc3ccc(F)cc3)cc12 was read as BoNT A protease -2, Autofluor counter 24054*, BoNT-F LC inh -6 and Anthrax LF prot -2.
Screening COc1ccc(NC(=O)NC2CCN(C(C)C)CC2)c(OC)c1 returned BoNT A protease inconclusive, Autofluor counter 16455*, BoNT-F LC inh 0 and Anthrax LF prot -6.
Screening CCn1c(SCC(=O)N/N=C/c2ccc(C)o2)nnc1-c1ccccc1 returned BoNT A protease inconclusive, Autofluor counter 22380*, BoNT-F LC inh 0 and Anthrax LF prot -2.
Cc1ccc(C(=O)n2cc(CCN3CCS(=O)(=O)CC3)c3ccccc32)cc1 was read as BoNT A protease 0, Autofluor counter 16475*, BoNT-F LC inh 1 and Anthrax LF prot -3.
For O=C1NCCc2onc(-c3ccc(Br)cc3)c21 the results were BoNT A protease -1, Autofluor counter 4376, BoNT-F LC inh -8 and Anthrax LF prot -5.
Screening CCc1nc2sc3ccccc3c(=O)c2c(=O)n1CCOC returned BoNT A protease 1, Autofluor counter 19591*, BoNT-F LC inh 1 and Anthrax LF prot -4.
CCc1ccc2[nH]c(=O)c(CN(Cc3ccco3)S(=O)(=O)c3ccc4c(c3)OCCO4)cc2c1 was read as BoNT A protease -1, Autofluor counter 11443, BoNT-F LC inh 0 and Anthrax LF prot -2.
CC(=O)N(C)C[C@H]1Oc2ncc(Br)cc2C(=O)N([C@H](C)CO)C[C@@H]1C was read as BoNT A protease 0, Autofluor counter 3701, BoNT-F LC inh -2 and Anthrax LF prot 0.
`COc1ccc(-c2noc(CCCC(=O)Nc3ccc(C(N)=O)cc3)n2)cc1OC` gave BoNT A protease -3, Autofluor counter 4365, BoNT-F LC inh -7 and Anthrax LF prot -1.
`O=C(Nc1ccccc1)Nc1cccc(C(F)(F)F)c1` gave BoNT A protease -1, Autofluor counter 4369, BoNT-F LC inh 1 and Anthrax LF prot -7.
Screening CCc1nc2c(OCc3ccc(F)c(F)c3)cccn2c1N(C)C(=O)C1CC1 returned BoNT A protease 0, Autofluor counter 3882, BoNT-F LC inh -8 and Anthrax LF prot 5.
COc1ccc(CC(=O)N/N=C/c2cccs2)cc1OC was read as BoNT A protease 2, Autofluor counter 3446, BoNT-F LC inh 49* and Anthrax LF prot -10.
Screening CCSc1nnc(NC(=O)CSc2nnc(Cc3cccn3C)n2CCc2ccccc2)s1 returned BoNT A protease inconclusive, Autofluor counter 20173*, BoNT-F LC inh 2 and Anthrax LF prot -4.
`COc1ccccc1NC(=O)N1CCN(c2ccc(F)cc2)CC1` gave BoNT A protease 1, Autofluor counter 4002, BoNT-F LC inh 4 and Anthrax LF prot -1.
`CS(=O)(=O)Nc1ccc(F)cc1` gave BoNT A protease 0, Autofluor counter 6307, BoNT-F LC inh -3 and Anthrax LF prot 6.
For NC(=O)C1CCN(C(=O)C2c3ccccc3C(=O)N3CCc4ccccc4C23)CC1 (centres undefined) the results were BoNT A protease 0, Autofluor counter 11386, BoNT-F LC inh -3 and Anthrax LF prot -1.
Screening COc1ccc(CNc2nc3c(c(=O)n(Cc4ccc(F)cc4)c(=O)n3C)n2C)cc1 returned BoNT A protease inconclusive, Autofluor counter 21752*, BoNT-F LC inh -1 and Anthrax LF prot -5.
COc1ccc(OC)c(NC(=O)C2C3C=CC(C3)C2C(=O)NCc2ccccn2)c1 (centres undefined) was read as BoNT A protease -4, Autofluor counter 21062*, BoNT-F LC inh -8 and Anthrax LF prot -2.
Cc1ccc(S(=O)(=O)NC(=O)C2(C)CCN2C(=O)Cc2ccc(C(C)(C)C)cc2)cc1 (centres undefined) was read as BoNT A protease 0, Autofluor counter 3986, BoNT-F LC inh 2 and Anthrax LF prot -1.
`COc1ccc(S(=O)(=O)N(CCc2ccccc2)CC(=O)NCCCO)cc1` gave BoNT A protease -2, Autofluor counter 9981, BoNT-F LC inh -18 and Anthrax LF prot -1.
Screening Cn1c(SCC(=O)Nc2ccccc2F)nnc1-c1ccc(S(=O)(=O)N2CCOCC2)cc1 returned BoNT A protease 5, Autofluor counter 14730, BoNT-F LC inh 5 and Anthrax LF prot 0.
O=C(NCCN1CCOCC1)c1noc2c1CCc1ccccc1-2 was read as BoNT A protease -3, Autofluor counter 23180*, BoNT-F LC inh -2 and Anthrax LF prot 0.
For O=C(c1ccco1)N1CCC2CC1c1c(Cl)cccc12 (centres undefined) the results were BoNT A protease 0, Autofluor counter 3760, BoNT-F LC inh 1 and Anthrax LF prot 1.
COc1ccc(C2N(C(=O)N3CCOCC3)CCN2S(=O)(=O)c2ccc(C)cc2)cc1 (centres undefined) was read as BoNT A protease 0, Autofluor counter 22397*, BoNT-F LC inh -1 and Anthrax LF prot 1.
For COc1ccc(Cl)cc1N(CC(=O)NCc1ccccn1)S(=O)(=O)c1ccc(C)cc1 the results were BoNT A protease 0, Autofluor counter 3990, BoNT-F LC inh 4 and Anthrax LF prot 1.
